Laboratory results taken from PubChem BioAssay (NCATS).
Records with an inconclusive call do not appear. Activity calls are given as the source filed them. Unless noted, calls come from the whole dose curve; as a rule, active = well fitted activation curve with a large enough effect in the main read-out, with a control signal flat (not every such curve was filed as active); inconclusive = small, poorly fitted or top-dose-only effect, or effect the other way, or a change in a side signal; inactive = flat fitted curve, though single readings scatter.

Assays:
[1] = target: Mitogen-activated protein kinase 10 (Mus musculus) (UniProt Q61831); assay: JNK3 AlphaScreen Assay (AID 530; active = well fitted curve in either direction with a large enough effect, not every such curve was filed as active;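 note: kinase came from lysate of stimulated human HepG2 cells; signal reports phosphorylation of biotinylated GST-cJun 1-79 at Ser73 with 10 µM ATP; series mostly up to about 57 µM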)
In short: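 Activity was read by AlphaScreen after JNK3-containing HepG2 lysate (cytokine pre-activated) phosphorylated biotinylated GST-cJun with 10 uM ATP at room temperature. Phospho-Ser73 cJun antibody with Protein-A acceptor beads provided detection.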

[2] = target: 3',5'-cyclic-AMP phosphodiesterase 4B (Homo sapiens) (UniProt Q07343); assay: qHTS Assay for Inhibitors of PDE-IV (AID 607)
In short: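 The readout is membrane depolarisation from a cAMP-sensing CNG channel, detected with a potential dye at ex 535/em 590. Cells were HEK293-derived (endogenous PDE-IV) at 1000 cells/well, titrated up to 22.9 uM final.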

3',5'-cyclic-AMP phosphodiesterase 4B (Homo sapiens), sequence (Q07343 whole entry, looked up): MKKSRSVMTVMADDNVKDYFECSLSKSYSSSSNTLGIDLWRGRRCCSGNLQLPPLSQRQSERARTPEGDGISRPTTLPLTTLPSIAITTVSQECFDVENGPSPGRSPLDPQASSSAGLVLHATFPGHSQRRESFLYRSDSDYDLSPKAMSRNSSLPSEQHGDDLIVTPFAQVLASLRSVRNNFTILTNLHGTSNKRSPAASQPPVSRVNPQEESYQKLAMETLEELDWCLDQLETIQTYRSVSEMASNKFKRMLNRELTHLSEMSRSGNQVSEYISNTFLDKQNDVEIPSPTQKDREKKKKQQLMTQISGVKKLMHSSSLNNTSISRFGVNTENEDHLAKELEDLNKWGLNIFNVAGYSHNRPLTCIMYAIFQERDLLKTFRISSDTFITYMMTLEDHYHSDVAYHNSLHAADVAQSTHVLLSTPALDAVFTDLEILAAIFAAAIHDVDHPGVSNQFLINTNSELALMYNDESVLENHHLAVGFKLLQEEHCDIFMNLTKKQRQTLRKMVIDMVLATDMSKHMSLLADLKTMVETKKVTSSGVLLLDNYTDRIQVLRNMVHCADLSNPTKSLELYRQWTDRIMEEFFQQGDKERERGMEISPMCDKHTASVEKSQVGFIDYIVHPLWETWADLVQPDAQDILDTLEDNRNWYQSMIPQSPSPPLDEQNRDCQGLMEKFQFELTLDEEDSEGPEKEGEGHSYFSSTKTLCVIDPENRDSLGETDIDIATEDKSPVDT

Row | Compound | outcome [1] | outcome [2]
1 | COC(=O)[C@@]1(Cc2ccc(OC)cc2)[C@H]2c3cc(C(=O)N(C)C)n(Cc4ccccn4)c3C[C@H]2CN1C(=O)c1ccccc1 | inactive | inactive
2 | C[C@@H](C(=O)NCc1ccccc1)[C@@H]1C[C@@]1(C)[C@@H](NC(=O)OCc1ccccc1)c1ccccc1 | inactive | inactive
3 | COC(=O)[C@@]1(Cc2ccc(OC)cc2)[C@H]2c3cc(C(=O)N4CCCC4)n(CCN4CNCC4=O)c3C[C@H]2CN1C(=O)c1ccccc1 | inactive | inactive
4 | COC(=O)[C@@H]1C[C@H]1[C@@H](NC(C)=O)c1ccccc1 | inactive | inactive
5 | COC(=O)[C@@]1(Cc2ccc(OC)cc2)[C@H]2c3cc(C(=O)N(C)C)n(C)c3C[C@H]2CN1C(=O)c1ccccc1 | inactive | inactive
6 | COC(=O)[C@@]1(Cc2ccc(OC)cc2)[C@H]2c3cc(C(=O)N(C)C)n(Cc4ccc(Cl)c(C(F)(F)F)c4)c3C[C@H]2CN1C(=O)c1ccccc1 | inactive | inactive
7 | COC(=O)[C@@]1(Cc2ccc(F)cc2)[C@H]2c3cc(C(=O)N4CCCC4)n(Cc4ccc(C(F)(F)F)nc4)c3C[C@H]2CN1C(=O)c1ccccc1 | inactive | inactive
8 | COC(=O)[C@@]1(Cc2ccc(OC)cc2)[C@H]2c3cc(C(=O)N4CCCC4)n(CCc4ccc(O)c(OC)c4)c3C[C@H]2CN1C(=O)c1ccccc1 | inactive | inactive
9 | C[C@@H](C(=O)Nc1ccc2ccccc2c1)[C@H]1C[C@]1(C)[C@H](NC(=O)c1ccccc1)c1ccccc1 | inactive | inactive
10 | O=C(NCc1cccc2ccccc12)[C@H]1C[C@@H]1[C@H](NP(=O)(c1ccccc1)c1ccccc1)c1ccccc1 | inactive | inactive
11 | COC(=O)[C@@]1(Cc2ccc(OC)cc2)[C@H]2c3cc(C(=O)N(C)C)n(Cc4cc(F)c(F)c(F)c4)c3C[C@H]2CN1C(=O)c1ccccc1 | inactive | inactive
12 | Cc1ccc(CNC(=O)[C@H]2C[C@@H]2[C@H](NP(=O)(c2ccccc2)c2ccccc2)c2ccccc2)o1 | inactive | inactive
13 | COC(=O)[C@@]1(Cc2ccccc2)[C@H]2c3cc(C(=O)N(C)C)n(CCO)c3C[C@H]2CN1C(=O)c1ccccc1 | inactive | inactive
14 | COC(=O)[C@@H]1C[C@H]1[C@@H](NS(=O)(=O)c1ccccc1)c1ccccc1 | inactive | inactive
15 | COC(=O)[C@@]1(Cc2ccc(F)cc2)[C@H]2c3cc(C(=O)N4CCCC4)n(Cc4cc(C)n(C)n4)c3C[C@H]2CN1C(=O)c1ccccc1 | inactive | inactive
16 | COC(=O)[C@@]1(Cc2ccc(OC)cc2)[C@H]2c3cc(C(=O)N4CCCC4)n(Cc4cc(F)c(F)c(F)c4)c3C[C@H]2CN1C(=O)c1ccccc1 | inactive | inactive

Row | Compound | outcome [1] | outcome [2]
17 | COC(=O)[C@@]1(Cc2ccc(OC)cc2)[C@H]2c3cc(C(=O)N4CCCC4)n(Cc4cc(C)n(C)n4)c3C[C@H]2CN1C(=O)c1ccccc1 | inactive | inactive
18 | COC(=O)[C@@]1(Cc2ccc(F)cc2)[C@H]2c3cc(C(=O)N(C)C)n(CCc4ccc(O)c(O)c4)c3C[C@H]2CN1C(=O)c1ccccc1 | inactive | inactive
19 | O=C(NCc1ccccn1)[C@H]1C[C@@H]1[C@H](NP(=O)(c1ccccc1)c1ccccc1)c1ccccc1 | inactive | inactive
20 | Cc1c2c(nc3ccccc13)OCC2 | inactive | inactive
21 | COc1ccc(CNC(=O)[C@H]2C[C@@H]2[C@H](NP(=O)(c2ccccc2)c2ccccc2)c2ccccc2)cc1OC | inactive | inactive
22 | C[C@@H](C(=O)Nc1ccc2ccccc2c1)[C@@H]1C[C@@]1(C)[C@@H](NC(=O)c1ccccc1)c1ccccc1 | inactive | inactive
23 | COC(=O)[C@@]1(Cc2ccc(F)cc2)[C@H]2c3cc(C(=O)N(C)C)n(Cc4nc5ccccc5[nH]4)c3C[C@H]2CN1C(=O)c1ccccc1 | inactive | inactive
24 | COC(=O)[C@@]1(Cc2ccccc2)[C@H]2c3cc(C(=O)N(C)C)n(Cc4ccccc4)c3C[C@H]2CN1C(=O)c1ccccc1 | inactive | inactive
25 | C[C@@H](C(=O)NCC1CC1)[C@H]1C[C@]1(C)[C@H](NC(=O)OCc1ccccc1)c1ccccc1 | inactive | inactive
26 | COC(=O)[C@@]1(Cc2ccc(F)cc2)[C@H]2c3cc(C(=O)N(C)C)n(Cc4ccc(O)c(OC)c4)c3C[C@H]2CN1C(=O)c1ccccc1 | inactive | inactive
27 | CCC/C=C(\CCC)C(NC(=O)OCC(C)C)c1ccccc1 (centres undefined) | inactive | inactive
28 | COC(=O)[C@@]1(Cc2ccc(F)cc2)[C@H]2c3cc(C(=O)N4CCCC4)n(CC4CC4)c3C[C@H]2CN1C(=O)c1ccccc1 | inactive | inactive
29 | COC(=O)[C@@]1(Cc2ccc(F)cc2)[C@H]2c3cc(C(=O)N(C)C)n(CCO)c3C[C@H]2CN1C(=O)c1ccccc1 | inactive | inactive
30 | COC(=O)[C@@]1(Cc2ccc(OC)cc2)[C@H]2c3cc(C(=O)N(C)C)n(CCc4ccccn4)c3C[C@H]2CN1C(=O)c1ccccc1 | inactive | inactive
31 | COC(=O)[C@@]1(Cc2ccccc2)[C@H]2c3cc(C(=O)N(C)C)n(Cc4cc(F)c(F)c(F)c4)c3C[C@H]2CN1C(=O)c1ccccc1 | inactive | inactive
32 | COCCNC(=O)[C@H]1C[C@@H]1[C@H](NP(=O)(c1ccccc1)c1ccccc1)c1ccccc1 | inactive | inactive
